The values that follow come from PubChem BioAssay (EPA / NIEHS).

What is called AC50 is the concentration giving half of the maximal activity seen.

SMILES strings stand for the structures. Calls of active or inactive are those of the source. How the source made its calls: active means hit-call score of the fitted dose curve at least 0.9, where 1 is the maximum; inactive means score below 0.9.

Chain of Bile acid receptor (Homo sapiens) (Q96RI1 whole entry, looked up): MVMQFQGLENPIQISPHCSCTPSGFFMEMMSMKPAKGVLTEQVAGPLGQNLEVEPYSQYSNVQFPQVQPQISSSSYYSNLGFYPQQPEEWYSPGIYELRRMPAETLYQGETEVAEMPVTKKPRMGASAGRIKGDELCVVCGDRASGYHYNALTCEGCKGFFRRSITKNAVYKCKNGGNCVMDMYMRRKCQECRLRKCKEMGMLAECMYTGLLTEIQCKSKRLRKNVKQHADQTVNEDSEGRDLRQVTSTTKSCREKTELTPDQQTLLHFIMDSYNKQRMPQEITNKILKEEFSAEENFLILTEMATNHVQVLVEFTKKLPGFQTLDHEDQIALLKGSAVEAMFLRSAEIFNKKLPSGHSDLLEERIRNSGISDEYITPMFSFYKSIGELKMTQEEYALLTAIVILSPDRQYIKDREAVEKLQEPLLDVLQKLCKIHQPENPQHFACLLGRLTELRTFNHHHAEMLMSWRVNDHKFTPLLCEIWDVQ

The assay concerns the target Bile acid receptor (Homo sapiens) (UniProt Q96RI1). Kind of assay: ATG_IR1_CIS: Attagene CIS-FACTORIAL HepG2 Assay for human Nuclear Receptor Subfamily 1 Group H Member 4 (NR1H4), IR1 submotif (AID 2282946). The note with it: IR1 reporter transcription, actives raise or lower the signal. Here is the method:
ATG_CIS is a cell-based, multiplexed-readout assay that uses HepG2, a human liver cell line, with measurements taken at 24 hours after chemical dosing in a 24-well plate.ATG_IR1_CIS is one of 52 assay component(s) measured or calculated from the ATG_CIS assay. It is designed to make measurements of mRNA induction, a form of inducible reporter, as detected with fluorescence intensity signals by Reverse transcription polymerase chain reaction (RT-PCR) and Capillary electrophoresis technology.Data from the assay component ATG_IR1_CIS was analyzed into 1 assay endpoint. This assay endpoint, ATG_IR1_CIS, was analyzed with bidirectional fitting relative to DMSO as the negative control and baseline of activity. Using a type of inducible reporter, measures of mRNA for gain or loss-of-signal activity can be used to understand the reporter gene at the transcription factor-level as they relate to the gene NR1H4. Furthermore, this assay endpoint can be referred to as a primary readout, because this assay has produced multiple assay endpoints where this one serves a reporter gene function. To generalize the intended target to other relatable targets, this assay endpoint is annotated to the nuclear receptor intended target family, where the subfamily is non-steroidal.
Human liver HepG2 cells are transiently transfected with multiple reporter transcription units (MRTUs) in 6-well plates using FuGene 6 reagent (Roche; 3 ml FuGene/1 mg DNA). The MRTU constructs are regulated by a cis-regulating element (promoter). […] A major difference between the CIS and TRANS system is that in CIS activities of endogenous TFs are measured, whereas the TRANS assay evaluates changes in activities of exogenous, chimeric NR-Gal4 proteins. […] At the end of 24 hour incubation, total RNA was isolated using TriZol reagent (Invitrogen). The isolated RNA is then reverse-transcribed using oligo(dT) primer and Mo-MLV reverse transcriptase (Invitrogen) with DNAse I (Ambion) treatment for 30 min. The one-tenth of the produced cDNA was amplified by PCR using Taq DNA polymerase (Invitrogen) and two reporter sequence-specific primers. The PCR products were fluorescently labeled by primer extension with 6-arboxyfluorescein (6-FAM) 5'-labeled reporter sequence-specific primer (2 min at 95 C, 20 s at 68 C and 10 min at 72 C) and these products were digested with 5U of HpaI (New England Biolabs) for 2h at 37 C. The fragments were purified using Qiaquick PCR columns (Qiagen), analyzed on an ABI 3130xL genetic analyzer (Applied Biosystems) with peak positions identified by using a set of X-rhodamine (ROX)-labeled MapMarker1000 molecular weight standards (BioVentures). The raw capillary electrophoresis data was processed using Attagraph software (Attagene).
`C[Si](C)(C)O[Si](O)(O)O`: the molecule was classed as inactive.
With `NC(=O)C1CO1` (stereo not given), the outcome was inactive.
Turning to `C=C[C@](C)(O)CC[C@@H]1[C@@]2(C)CCCC(C)(C)[C@@H]2CC[C@@]1(C)O`, the result was inactive.
For `CCCCCCCC[N+](C)(CCCCCCCC)CCCCCCCC`, the result was inactive.
The same measure, in the same setting: next, `CCN(CCC#N)c1ccc(N=Nc2c(Cl)cc([N+](=O)[O-])cc2Cl)cc1`: “inactive”.
Regarding `CC(C)(C)C(=O)C=Cc1ccc(Cl)cc1`, the concentration at half-maximal activity (AC50) is 10 µM (active).
As to `C=CCOc1c(Br)cc(Br)cc1Br`, the outcome was inactive.
Take `CC(=O)OC(C)C`: the result was inactive.
As to `O=C1CCCCCCCCCCCCCCCO1`, the molecule was called inactive.
Regarding `O=C(/C=C/C=C/c1ccc2c(c1)OCO2)N1CCCCC1`, the half-maximal activity concentration (AC50) is 69.4 µM (active).
For `CC(=O)CC(N)=O`, the result was inactive.
The same measure, in the same setting: under `CC(C)=CC1CC(C)CCO1` (stereo not given) stands “inactive”; under `CCCCCCCCCCc1ccccc1`, “inactive”.
Still for that read-out and setting: next, `CCCOCCOCCOCCO`: “inactive”; `Cc1cccc(N(C)C(=S)Oc2ccc3ccccc3c2)c1`: “inactive”.
In the case of `O=Nc1ccc(O)cc1`, the call was inactive.
Same read-out and setting: under `CCCCC(CC)CCC(CC(C)C)OS(=O)(=O)O` (stereo not given) stands “inactive”; under `Cc1ccc(OC(=O)CC(C)C)cc1`, “inactive”.
Regarding `CC(C)c1ccc2c(C(C)C)cc(C(C)C)c(S(=O)(=O)O)c2c1`, the call was inactive.
The same measure, in the same setting: next, `O=c1n(CCO)c(=O)n(CCO)c(=O)n1CCO`: “inactive”; `CC(C)=CCCC(C)C=O` (stereo not given): “inactive”.
Regarding `CCCCCc1ccc(Cl)cc1`, the result was inactive.
Same read-out and setting: under `CCN(CCO)c1cccc(C)c1` stands “inactive”; under `CCc1nccnc1C`, “inactive”; under `Cc1oncc1C(=O)Nc1ccc(C(F)(F)F)cc1`, “inactive”.
Still for that read-out and setting: next, `c1ccc(CCCc2ccncc2)cc1`: “inactive”.
For the molecule `C=CC(=O)OCC(Br)CBr` (stereo not given), the AC50 was 65.3 µM (active).
For the molecule `C=C(C)C(=O)OCC(C)C`, the molecule was classed as inactive.
On the same count and under the same terms, under `CCCCCCCCc1ccc(Nc2ccc(CCCCCCCC)cc2)cc1` stands “inactive”; under `CCOC(F)(F)C(F)(F)C(F)(F)C(F)(F)F`, “inactive”.
Consider `C#CC1(O)CC[C@H]2[C@@H]3CCC4=CCCC[C@@H]4[C@H]3CC[C@@]21C` (stereo not given in full), for which the AC50 was 0.849 µM (active).
Consider `CC(C)=CCC/C(C)=C\C#N`, for which the outcome was inactive.
In the case of `CCCCNc1ccc(NCCCC)c2c1C(=O)c1ccccc1C2=O`, the result was inactive.
Same read-out and setting: next, `C(=CC=Nc1ccccc1)C=CNc1ccccc1`: “inactive”; `CCCC(C)CCC(C)=O` (stereo not given): “inactive”.
On the same count and under the same terms, next, `Cc1cc(=O)n(-c2ccccc2)n1C`: “inactive”.
The same measure, in the same setting: next, `c1cc(N(CC2CO2)CC2CO2)ccc1OCC1CO1` (stereo not given): “inactive”.
For `Nc1ccc(Cl)cc1Cl`, the molecule was classed as inactive.
For `O=C1C=CC(=O)O1`, the molecule was classed as inactive.
Take `CCCCCCCC/C=C\CCCCCCCC(=O)O`: the half-maximal activity concentration (AC50) is 32 µM (active).
